# Test results published in PubChem BioAssay (Tox21).
# Unmarked numbers belong to inactive results. The source made the active and inactive calls. Calls come from the whole dose curve; as a rule, active = well fitted curve in the direction sought with a large enough effect in the repeat runs; inconclusive = weak or mixed curves; inactive = flat fitted curve, though single readings scatter.
# Assay: qHTS assay to test for compound auto fluorescence at 460 nm (blue) in HEK293 cells (AID 720678)
# Details: blue autofluorescence 405/460 nm; series mostly up to 91.3 µM; fluorescence, % of triamterene: at the top concentration
# Description: National Center for Advancing Translational Sciences [NCATS]
# NIH Chemical Genomics Center [NCGC]
# U.S. Environmental Protection Agency [EPA]
# National Institutes of Environmental Health Sciences [NIEHS]
# National Toxicology Program [NTP]
# U.S. Food and Drug Administration [FDA]
# Compound auto fluorescence often interferes with screening of the compound library against various biological targets and signaling pathways. Some of these compounds may have fluorophoric properties. Such properties may interfere with the assay outputs resulting in false positives and/or negatives. To decrease such complications and ensure the compound activities are relevant in terms of biological response, the Tox21 10K compound library was screened for auto fluorescence.
# From the fluorophores used as reporter signals in our screening assays, the auto fluorescence equivalencies of compounds against three fluorophores have been evaluated: Triamterene, Fluorescein and Rose Bengal sodium for blue, green and red fluorescence, respectively. The fluorescence intensities were measured using Excitation/Emission wavelengths at 405/460nm, 485/535nm and 540/590nm for blue, green and red labels, respectively. This assay includes the blue fluorescence data.
# Tox21 Assay Protocol Summary:
# 2,000 HEK293 cells in 5 uL of culture medium containing 10% dialyzed FBS per well were dispensed into black wall/clear bottom 1536-well plates using a Multidrop Combi Dispenser (Thermo Scientific). The assay plates were incubated for 4-5 hr at 37C to allow cell attachment to the well bottom, followed by the transfer of 23 nL compound or DMSO vehicle by a pintool work station (Kalypsys, San Diego, CA). After the assay plates were incubated overnight at 37C and 5% CO2, fluorescence intensities in the assay plates were measured by an Envision (PerkinElmer, Shelton, CT) plate reader using three labels for measuring blue, green and red fluorescence at […] 460, 535 and 590nm respectively.
# % is set by controls: 0 for no effect and ±100 for the full control effect.
SMILES,"fluorescence, % of triamterene",outcome
CO/N=C(/C(=O)N[C@@H]1C(=O)N2C(C(=O)O)=C(Cn3nnc(C)n3)CS[C@H]12)c1csc(N)n1,-0.06% [at 46 µM],
BrC/C=C/CBr,0.0974% [at 18.6 µM],
CN[C@@H]1[C@H](O)[C@H](NC)[C@H]2O[C@@]3(O)C(=O)C[C@@H](C)O[C@H]3O[C@@H]2[C@H]1O,-0.0174% [at 18.6 µM],
Nc1ccc(/C=C/c2ccc(N)cc2S(=O)(=O)O)c(S(=O)(=O)O)c1,5.14% [at 46 µM],
SCCSCCS,-0.0273%,
CC(=O)c1ccc2c(c1)CCCC2,0.0065%,
CCCCCCCCCCCCCCCC(=O)NCCO,0.0645% [at 46 µM],
O=c1cc(O)c(Cl)c[nH]1,-0.0128% [at 46 µM],
C1CCN2C[C@@H]3C[C@@H](CN4CCCC[C@@H]34)[C@H]2C1,0.214% [at 18.6 µM],
CC(Cl)COP(=O)(OCC(C)Cl)OCC(C)Cl (stereo not given),0.0066%,
CC1(N)CCC(C(C)(C)N)CC1 (stereo not given),0.151%,
Oc1ccccc1Cc1ccccc1O,-0.0612%,
Cc1ccc(S(=O)(=O)NC(=O)NC2CCCCCCC2)cc1,-0.0981% [at 46 µM],
NC(=O)C1(N2CCCCC2)CCN(CCCC(=O)c2ccc(F)cc2)CC1,-0.0031% [at 46 µM],
CC(=O)OCC(=O)[C@@]1(O)[C@H](OC(C)=O)C[C@H]2[C@@H]3CCC4=CC(=O)C=C[C@]4(C)[C@@]3(F)[C@@H](O)C[C@@]21C,-0.0995% [at 46 µM],
F[Si-2](F)(F)(F)(F)F,,inactive
CCCC(C)CC (stereo not given),-0.0311%,
O=S1(=O)CCCC1,-0.26%,
CC(=O)OC(C(=O)c1ccccc1)c1ccccc1 (stereo not given),-0.0346%,
O=C(O)Cc1cccc(-c2cc(CCCCCCc3ccc(O[C@H]4O[C@H](CO)[C@@H](O)[C@H](O)[C@@H]4O)c(-c4cccc(CC(=O)O)c4)c3)ccc2O[C@H]2O[C@H](CO)[C@@H](O)[C@H](O)[C@@H]2O)c1,0.0225% [at 46 µM],

SMILES,"fluorescence, % of triamterene",outcome
CC1=NN(c2ccc(S(=O)(=O)O)cc2)C(=O)C1N=Nc1ccccc1 (stereo not given),-0.41%,
Nc1cc(S(=O)(=O)O)ccc1S(=O)(=O)O,-0.018%,
FC(F)(F)c1ccc(Cl)cc1Cl,-0.123%,
Cc1ccccc1C,-0.169% [at 95.7 µM],
Cc1ccccc1C(=O)N1CC/C(=N\OS(=O)(=O)O)c2ccc(Cl)cc21,0.0892% [at 46 µM],
CCCCC[Si](OCC)(OCC)OCC,0.0472%,
FC(F)(F)/C(=N\OCC1OCCO1)c1ccc(Cl)cc1,0.109%,
O=c1[nH]c(=O)c2ccccc2o1,0.0206% [at 46 µM],
Nc1ccc(S(=O)(=O)NC(=O)c2ccccc2)cc1,-0.236% [at 18.6 µM],
Cc1nc(C)nc(N2C[C@@H](C)N(c3ccnc([C@@H](C)O)n3)[C@@H](C)C2)n1,0.0066% [at 46 µM],
COCC(=O)Nc1c(I)c(C(=O)NCC(O)CO)c(I)c(C(=O)N(C)CC(O)CO)c1I (stereo not given),-0.157% [at 18.6 µM],
CC(C)C(=O)c1ccccc1,0.188%,
CCCCOC(=O)C(=O)OCCCC,-0.0888%,
CC1=CC[C@H](CC=O)C1(C)C,-0.0505%,
Cc1cccc(Nc2ccncc2S(=O)(=O)NC(=O)NC(C)C)c1,0.173% [at 18.6 µM],
OC[C@@H](O)[C@H](O)[C@@H](O)[C@@H](O)CO,0.0369%,
NC(=O)NNC(N)=O,-0.31%,
CN(C)CCOCCN(C)CCO,0.139%,
CC(C)(C)c1ccc(C=O)cc1,0.0003%,
NCCc1ccn[nH]1,-0.006% [at 18.6 µM],
